Measured values reported in PubChem BioAssay (EPA / NIEHS).
Records with an inconclusive call do not appear. Calls of active or inactive are those of the source. Rule for the calls: active = hit-call score of the fitted dose curve at least 0.9, where 1 is the maximum; inconclusive = response in the unintended direction; inactive = score below 0.9.

The compounds below were run against human Protein Tyrosine Phosphatase Non-receptor Type 6 (PTPN6), PTPN6 (gene 5777) (UniProt P29350) (assay: NVS_ENZ_hPTPN6: NovaScreen (NVS) Enzymatic Assay for human Protein Tyrosine Phosphatase Non-receptor Type 6 (PTPN6) (AID 2283210)).
Sequence of human Protein Tyrosine Phosphatase Non-receptor Type 6 (PTPN6), PTPN6 (gene 5777) (P29350 whole entry, looked up): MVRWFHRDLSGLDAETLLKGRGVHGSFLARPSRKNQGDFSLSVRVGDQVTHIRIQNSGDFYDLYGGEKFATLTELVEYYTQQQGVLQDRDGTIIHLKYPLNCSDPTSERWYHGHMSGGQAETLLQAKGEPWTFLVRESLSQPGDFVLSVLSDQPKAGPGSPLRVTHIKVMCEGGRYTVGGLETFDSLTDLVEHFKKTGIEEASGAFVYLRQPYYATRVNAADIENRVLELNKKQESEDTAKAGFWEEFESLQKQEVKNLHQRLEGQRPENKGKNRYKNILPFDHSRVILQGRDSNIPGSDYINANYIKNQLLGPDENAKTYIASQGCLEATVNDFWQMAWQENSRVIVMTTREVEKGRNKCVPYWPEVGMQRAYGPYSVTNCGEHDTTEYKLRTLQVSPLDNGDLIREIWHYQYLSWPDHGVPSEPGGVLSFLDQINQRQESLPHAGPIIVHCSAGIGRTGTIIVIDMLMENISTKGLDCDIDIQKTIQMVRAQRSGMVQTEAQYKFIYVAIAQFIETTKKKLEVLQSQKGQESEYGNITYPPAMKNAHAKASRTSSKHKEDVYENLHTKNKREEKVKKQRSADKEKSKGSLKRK
Outline: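 Recombinant human PTPN6 from SF9 cells, enzyme activity followed by fluorescence after mobility-shift separation of substrate and product at 1.33 h. Chemicals first tested at a single 25 uM in duplicate, then confirmed across concentration series; loss of signal relative to DMSO.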
In the case of `CN(C)[C@@H]1C(=O)C(C(N)=O)=C(O)[C@@]2(O)C(=O)C3=C(O)c4c(O)cccc4[C@@](C)(O)[C@H]3C[C@@H]12`, the AC50 is reported as 25 µM (active). For `CC(C)(C)OOC(=O)c1ccccc1`, the outcome was “inactive”. In the case of `O=[N+]([O-])c1ccc(Oc2ccc(Cl)cc2Cl)cc1`, the outcome is reported as “inactive”. For `CC(C)(C)OOC(C)(C)CCC(C)(C)OOC(C)(C)C`, the AC50 was 39 µM (active). In the case of `C[N+](C)(C)CC1CO1` (configuration not stated), the outcome is reported as “inactive”. With `c1ccc(C2CO2)cc1` (configuration not stated) the outcome was “inactive”.

These compounds were tested against human Protein Tyrosine Phosphatase Receptor Type C (PTPRC), PTPRC (gene 5788) (UniProt P08575) (assay: NVS_ENZ_hPTPRC: NovaScreen (NVS) Enzymatic Assay for human Protein Tyrosine Phosphatase Receptor Type C (PTPRC) (AID 2283212)).
Sequence of human Protein Tyrosine Phosphatase Receptor Type C (PTPRC), PTPRC (gene 5788) (P08575 whole entry, looked up): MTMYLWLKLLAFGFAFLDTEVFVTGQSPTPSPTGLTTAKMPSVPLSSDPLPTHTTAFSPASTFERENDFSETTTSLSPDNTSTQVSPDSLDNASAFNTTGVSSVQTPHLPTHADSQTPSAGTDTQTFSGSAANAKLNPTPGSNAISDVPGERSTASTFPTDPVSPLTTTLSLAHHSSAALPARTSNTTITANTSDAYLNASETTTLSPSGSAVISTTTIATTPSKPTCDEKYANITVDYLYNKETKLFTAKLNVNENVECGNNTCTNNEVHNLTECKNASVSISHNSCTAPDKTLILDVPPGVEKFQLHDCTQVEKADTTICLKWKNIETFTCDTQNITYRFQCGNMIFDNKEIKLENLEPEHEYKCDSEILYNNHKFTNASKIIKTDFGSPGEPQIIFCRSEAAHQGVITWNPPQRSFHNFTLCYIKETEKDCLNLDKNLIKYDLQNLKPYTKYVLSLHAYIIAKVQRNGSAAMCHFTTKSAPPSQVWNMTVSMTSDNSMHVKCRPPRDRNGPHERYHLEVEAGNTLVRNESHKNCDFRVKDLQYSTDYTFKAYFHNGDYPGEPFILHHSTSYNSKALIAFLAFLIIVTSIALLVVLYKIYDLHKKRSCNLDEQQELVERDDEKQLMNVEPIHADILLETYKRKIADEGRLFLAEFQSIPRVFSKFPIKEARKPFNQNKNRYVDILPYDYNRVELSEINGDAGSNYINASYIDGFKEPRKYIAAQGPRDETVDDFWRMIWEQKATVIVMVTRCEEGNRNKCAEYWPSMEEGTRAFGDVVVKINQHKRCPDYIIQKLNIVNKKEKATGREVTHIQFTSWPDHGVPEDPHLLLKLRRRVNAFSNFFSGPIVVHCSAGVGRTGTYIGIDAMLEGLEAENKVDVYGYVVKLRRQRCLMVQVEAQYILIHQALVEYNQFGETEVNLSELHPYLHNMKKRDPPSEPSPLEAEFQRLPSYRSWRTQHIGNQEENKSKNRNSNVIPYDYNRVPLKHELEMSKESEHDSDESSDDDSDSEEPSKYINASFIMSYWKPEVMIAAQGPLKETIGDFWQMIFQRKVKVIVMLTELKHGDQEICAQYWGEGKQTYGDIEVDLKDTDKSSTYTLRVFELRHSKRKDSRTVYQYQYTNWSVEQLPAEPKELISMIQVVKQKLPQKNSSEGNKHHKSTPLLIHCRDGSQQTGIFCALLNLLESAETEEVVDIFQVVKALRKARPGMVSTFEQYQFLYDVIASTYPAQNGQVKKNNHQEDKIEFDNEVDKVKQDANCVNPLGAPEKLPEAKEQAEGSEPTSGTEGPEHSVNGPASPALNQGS
Outline: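 Absorbance-based phosphatase activity of human PTPRC protein extracted from yeast was measured 1 h post-dosing. Compounds first tested at 25 uM in duplicate, then those passing threshold in singleton concentration series to 50 uM.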
`COC(=O)c1ccccc1N` was tested, and the outcome was “inactive”. For `CN(C)[C@@H]1C(=O)C(C(N)=O)=C(O)[C@@]2(O)C(=O)C3=C(O)c4c(O)cccc4[C@@](C)(O)[C@H]3C[C@@H]12`, the AC50 was 15.6 µM (active). For `C[C@]12C=CC3=C4CCC(=O)C=C4CC[C@H]3[C@@H]1CC[C@@H]2O`, the AC50 was 9.63 µM (active). `O=[N+]([O-])c1ccc(Oc2ccc(Cl)cc2Cl)cc1` was tested, and the outcome was “inactive”. For `c1ccc(NNc2ccccc2)cc1`, the AC50 was 18.2 µM (active). In the case of `[O-][Cl+]O`, the outcome is reported as “inactive”. For `CN(C)C(=O)Nc1ccc(Cl)cc1`, the outcome was “inactive”. In the case of `Cc1cccc(N)c1N`, the AC50 is reported as 15.8 µM (active). `ClCCOCCCl` was tested, and the outcome was “inactive”. In the case of `Nc1ccc(Cl)cc1N`, the AC50 is reported as 16.2 µM (active). For `CC(C)(C)C(O)(CCc1ccc(Cl)cc1)Cn1cncn1` (configuration not stated), the outcome was “inactive”.
